“And” between values parts separate entries of the source, which are not always exact repeats. Equal entries are not always repeated. A structure can be active in one record and inactive in another. The source made the active and inactive calls. A call without a number means that no potency is given here. Unless noted, calls follow the shape of the dose curve; as a rule, active = well fitted curve in the direction sought with a large enough effect in the repeat runs; inconclusive = weak or mixed curves; inactive = no such curve, though single readings can be large; an effect the other way counts as inactive or inconclusive.
Assays:
[1] = qHTS assay to identify small molecule antagonists of the thyroid receptor (TR) signaling pathway - cell viability counter screen (AID 743064); settings: GH3.TRE-Luc viability, CellTiter-Fluor, 24 h; series mostly up to 70.3 µM; also: nearly all actives have a fitted effect of over 50% in size
Procedure, shortened: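 Rat GH3 pituitary tumor cells stably expressing two TR response elements driving luciferase were plated, rested 4 h, then dosed with library compounds and T3 (1 nM final). After 23.5 h at 37 °C, CellTiter-Fluor was added for 30 min and fluorescence recorded.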

[2] = qHTS assay to identify small molecule antagonists of the thyroid receptor (TR) signaling pathway (AID 743065); settings: GH3.TRE-Luc, T3-stimulated luciferase inhibition, 23.5 h; series mostly up to 70.3 µM; also: nearly all actives have a fitted effect of over 55% in size
Procedure, shortened: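 GH3.TRE-Luc rat pituitary cells (two TREs driving luciferase) were dosed with compound, then stimulated with 1 nM T3 (final) for 23.5 h at 37 C. ONE-Glo luminescence was the read-out, with CellTiter-Fluor fluorescence as the cytotoxicity counter-screen.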

[3] = system: thyroid hormone receptor (rat, GH3 cells); assay: qHTS assay to identify small molecule agonists of the thyroid receptor (TR) signaling pathway (AID 743066; calls by dose curve; also: potency is read from the fitted curve at half-maximal effect); settings: GH3.TRE-Luc cells, TR agonist luciferase, 24 h; series mostly up to 83.9 µM
[4] = qHTS assay to identify small molecule antagonists of the estrogen receptor alpha (ER-alpha) signaling pathway - cell viability counter screen (AID 743074; calls by dose curve;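 also: HEK293 cells carrying ER-alpha-UAS-bla reporter stimulated with 17beta-estradiol; nearly all actives have a fitted effect of over 45% in size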); settings: ERalpha-bla HEK293 viability, CellTiter-Glo luminescence, 18 h; series mostly up to 69.4 µM
[5] = qHTS assay to identify small molecule antagonists of the estrogen receptor alpha (ER-alpha) signaling pathway using the BG1 cell line - cell viability counter screen (AID 743081); settings: BG1Luc4E2 viability, CellTiter-Fluor, 22 h; series mostly up to 70.3 µM;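 also: compound given together with 17beta-estradiol as the ER stimulus; nearly all actives have a fitted effect of over 45% in size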
[6] = target: Aromatase (Homo sapiens) (UniProt P11511); assay: qHTS assay to identify aromatase inhibitors (AID 743083); settings: MCF-7 aro ERE, testosterone-driven ERE luciferase, 24 h; series mostly up to 70.3 µM; also: nearly all actives have a fitted effect of over 55% in size; also: potency is read from the fitted curve at half-maximal effect
[7] = target: Estrogen receptor (Homo sapiens) (UniProt P03372); assay: qHTS assay to identify small molecule antagonists of the estrogen receptor alpha (ER-alpha) signaling pathway (AID 743069; active = well fitted curve in the direction sought with a large enough effect in the signal ratio in the repeat runs, not every such curve was filed as active; inconclusive = weak or mixed curves, or effect the other way; inactive = no such curve, though single readings can be large or run the other way; the % refers to the signal ratio; also: potency is read from the fitted curve at half-maximal effect); settings: HEK293 ER-alpha-UAS-bla, beta-lactamase ratio, antagonist mode; series mostly up to 69.4 µM
Procedure, shortened: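 HEK293 ER-alpha-UAS-bla GripTite cells, held overnight in 2% charcoal-stripped FBS, 5,000 cells/well, preincubated 4 h, then compound plus 17beta-estradiol for 18 h at 37C. Beta-lactamase read by LiveBLAzer B/G FRET substrate, 2 h at room temperature.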

[8] = target: Estrogen receptor (Homo sapiens) (UniProt P03372); assay: qHTS assay to identify small molecule agonists of the estrogen receptor alpha (ER-alpha) signaling pathway (AID 743075; calls by dose curve); settings: HEK293 ER-alpha-UAS-bla, beta-lactamase FRET ratio, 18 h; series mostly up to 70.1 µM
[9] = target: Estrogen receptor (Homo sapiens) (UniProt P03372); assay: qHTS assay to identify small molecule agonists of the estrogen receptor alpha (ER-alpha) signaling pathway using the BG1 cell line (AID 743079); settings: BG1Luc4E2 cells, ERE-luciferase agonist, 22 h; series mostly up to 70.3 µM; also: nearly all actives have a fitted effect of over 20% in size; also: potency is read from the fitted curve at half-maximal effect
[10] = qHTS assay to identify small molecule antagonists of the estrogen receptor alpha (ER-alpha) signaling pathway using the BG1 cell line (AID 743080; calls by dose curve;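 also: BG1 cells stimulated with 17beta-estradiol alongside compound; nearly all actives have a fitted effect of over 25% in size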); settings: BG1Luc4E2 ERE-luciferase antagonist mode, luminescence; series mostly up to 70.3 µM
Procedure, shortened: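 After 5 days in phenol-red-free 10% charcoal-stripped FBS medium, BG1-Luc-4E2 cells were seeded, left 24 h at 37 C, co-treated with compounds and 17beta-estradiol for 21.5 h, then assayed for viability and luciferase.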

Sequence of Estrogen receptor (Homo sapiens) (P03372 whole entry, looked up): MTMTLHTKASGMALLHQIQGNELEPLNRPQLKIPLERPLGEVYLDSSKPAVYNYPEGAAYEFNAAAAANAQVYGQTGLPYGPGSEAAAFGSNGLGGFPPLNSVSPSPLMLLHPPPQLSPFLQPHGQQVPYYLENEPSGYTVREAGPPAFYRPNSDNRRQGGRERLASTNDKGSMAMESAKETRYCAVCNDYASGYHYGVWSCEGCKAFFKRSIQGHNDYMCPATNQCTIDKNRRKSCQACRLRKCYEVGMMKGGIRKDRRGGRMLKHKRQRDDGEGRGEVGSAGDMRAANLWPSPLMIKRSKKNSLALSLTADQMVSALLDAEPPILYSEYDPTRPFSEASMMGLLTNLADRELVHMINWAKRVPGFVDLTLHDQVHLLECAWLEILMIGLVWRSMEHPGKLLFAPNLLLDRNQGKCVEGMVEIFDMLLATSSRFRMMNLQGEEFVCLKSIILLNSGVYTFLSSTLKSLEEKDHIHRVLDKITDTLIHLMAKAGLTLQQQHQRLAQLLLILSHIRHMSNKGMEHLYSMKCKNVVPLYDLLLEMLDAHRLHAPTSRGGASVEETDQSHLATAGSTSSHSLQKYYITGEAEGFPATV
Sequence of Aromatase (Homo sapiens) (P11511 whole entry, looked up): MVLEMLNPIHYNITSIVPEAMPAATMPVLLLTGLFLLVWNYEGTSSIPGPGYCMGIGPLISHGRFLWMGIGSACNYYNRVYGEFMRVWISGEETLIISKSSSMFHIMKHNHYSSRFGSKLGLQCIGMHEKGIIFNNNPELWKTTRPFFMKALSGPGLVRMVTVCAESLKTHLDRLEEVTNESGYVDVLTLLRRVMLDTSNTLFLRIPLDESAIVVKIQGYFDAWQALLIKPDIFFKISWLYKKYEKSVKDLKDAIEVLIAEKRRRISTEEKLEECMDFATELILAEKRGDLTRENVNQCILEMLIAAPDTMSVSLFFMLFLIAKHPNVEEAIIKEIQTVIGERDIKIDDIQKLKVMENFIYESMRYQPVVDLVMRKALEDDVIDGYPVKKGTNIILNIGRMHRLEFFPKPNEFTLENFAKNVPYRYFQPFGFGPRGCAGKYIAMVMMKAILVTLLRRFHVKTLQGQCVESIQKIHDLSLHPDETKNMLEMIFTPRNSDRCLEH

SMILES	Potency [1]	Potency [2]	Potency [3]	outcome [4]	outcome [5]	Potency [6]	Potency [7]	outcome [8]	Potency [9]	outcome [10]
Nc1nc(N)nc(NC2CC2)n1	inactive	inactive	inactive	inactive	inactive	inactive				
CNCC(O)c1ccc(O)cc1 (centres undefined)		inactive	inactive	inactive	inactive	inactive	inactive	inactive	inactive	inactive
Nc1cccc(Cl)c1		inactive	inactive	inactive	inactive	inactive	inactive	inactive	inactive	inactive
O=[N+]([O-])c1ccc(Cl)cc1		inactive	inactive	inactive	inactive	inactive				
C=CC#N		inactive	inactive	inactive	inactive	inactive	inactive	inactive	inactive	inactive
Nc1cc(Cl)cc(Cl)c1		inactive	inactive	inactive	inactive	inactive				
C=CC(=O)OCC(CC)CCCC (centres undefined)		inactive	inactive	inactive	inactive	inactive				
C=CCN=C=S		inactive	inactive	inactive	inactive	inactive	inactive	inactive	inactive	inactive
CCCCCCCCCCCCCCCCCC(=O)O				inactive	inactive					
[N-]=[N+]=CC(=O)OC[C@H](N)C(=O)O		inactive	inactive	inactive	inactive					
Oc1c(Br)cc(Br)cc1Br		inactive	inactive	inactive	inactive	inactive	inactive and 61.8 µM [inconclusive] (active)	inactive	inactive	inactive
CCCOC(=O)c1ccccc1C(=O)OCCC		inactive	inactive	inactive	inactive	inactive	inactive	inactive	inactive	inactive
Cl/C=C/Cl		inactive	inactive	inactive	inactive	inactive	inactive	inactive	inactive	inactive
CNc1cnn(-c2cccc(C(F)(F)F)c2)c(=O)c1Cl		inactive	inactive	inactive	inactive	inactive				
Cl[C@H]1OCCO[C@@H]1Cl		inactive	inactive	inactive	inactive	inactive				
Nc1ncc([N+](=O)[O-])s1		inactive	inactive	inactive	inactive	inactive	inactive	inactive	inactive and 61.1 µM (active)	inactive

SMILES	Potency [1]	Potency [2]	Potency [3]	outcome [4]	outcome [5]	Potency [6]	Potency [7]	outcome [8]	Potency [9]	outcome [10]
O=P1(NCCCl)OCCCN1CCCl (centres undefined)		inactive	inactive	inactive	inactive	inactive				
CCOC(=O)CC(SP(=O)(OC)OC)C(=O)OCC (centres undefined)		inactive	inactive		inactive	inactive				
Cc1cccc(C)c1N		inactive	inactive	inactive	inactive	inactive	inactive	inactive	inactive	inactive
CC12CC1(C)C(=O)N(c1cc(Cl)cc(Cl)c1)C2=O (centres undefined)		inactive	inactive	inactive	inactive	inactive				
N#Cc1cccc(C#N)c1		inactive	inactive	inactive	inactive	inactive				
O=C(O)COc1ccccc1		inactive	inactive	inactive	inactive	inactive	inactive	inactive	inactive	inactive
CCOP(=S)(OCC)Oc1cc(C)nc(C(C)C)n1			inactive	inactive	inactive	inactive and 17.2 µM (active)				
CC(=O)/C=C/c1ccccc1				inactive	inactive	inactive				
CCOP(=S)(OCC)Oc1ccc([N+](=O)[O-])cc1		inactive	inactive	inactive	inactive	inactive				
Cc1ccc(N)cc1		inactive	inactive and 77 µM (active)	inactive	inactive	inactive				
CN(C)NC(=O)CCC(=O)O		inactive	inactive	inactive	inactive	inactive				
O=C(O)C(Br)Br		inactive	inactive	inactive	inactive	inactive	inactive	inactive	inactive	inactive
CCSC(=O)N1CCCCCC1		inactive	inactive	inactive	inactive	inactive	inactive	inactive	inactive	inactive
C=C(C)C(=O)OCC(CC)CCCC (centres undefined)		inactive	inactive	inactive	inactive	inactive	inactive	inactive	inactive	inactive
Cc1ccccc1N		inactive	inactive	inactive	inactive	inactive				
O=C(O)C1C(C(=O)O)C2(Cl)C(Cl)=C(Cl)C1(Cl)C2(Cl)Cl (centres undefined)		inactive	inactive	inactive	inactive	inactive	inactive	inactive	inactive	inactive

Reference: PubChem BioAssay (Tox21)
